According to article PMC5540273 (PLoS ONE, 2017):

Tests used:
Conditions in all cases: concentration: 1 μM, replicates: in singlicate; n = 1
ACVR1 = system: ACVR1
ACVR2A = system: ACVR2A
ACVR2B = system: ACVR2B
ACVRL1 = system: ACVRL1
ADCK3 = system: T1, ADCK3
T1 construct: gene CABC1

ADCK4 = system: ADCK4
AKT1 = system: AKT1
AKT2 = system: AKT2
AKT3 = system: AKT3
ALK = system: ALK
AMPK-alpha1 = system: T2, AMPK-alpha1
T2 construct: gene PRKAA1

AMPK-alpha2 = system: T3, AMPK-alpha2
T3 construct: gene PRKAA2

ANKK1 = system: ANKK1
ARK5 = system: T4, ARK5
T4 construct: gene NUAK1

ASK1 = system: T5, ASK1
T5 construct: gene MAP3K5

ASK2 = system: T6, ASK2
T6 construct: gene MAP3K6

AURKA = system: AURKA
AURKB = system: AURKB
AURKC = system: AURKC
AXL = system: AXL
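Also: KINOMEscan kinase panel screen.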

SMILES	%Inh (ACVR1) [%]	%Inh (ACVR2A) [%]	%Inh (ACVR2B) [%]	%Inh (ACVRL1) [%]	%Inh (ADCK3) [%]	%Inh (ADCK4) [%]	%Inh (AKT1) [%]	%Inh (AKT2) [%]	%Inh (AKT3) [%]	%Inh (ALK) [%]	%Inh (AMPK-alpha1) [%]	%Inh (AMPK-alpha2) [%]	%Inh (ANKK1) [%]	%Inh (ARK5) [%]	%Inh (ASK1) [%]	%Inh (ASK2) [%]	%Inh (AURKA) [%]	%Inh (AURKB) [%]	%Inh (AURKC) [%]	%Inh (AXL) [%]
FC(F)(F)c1ccccc1-c1cc(-c2c[nH]nc2-c2ccccn2)ccn1 [GW679396]	0	3	17	0	4	0	0	7	16	18	0	25	0	0	10	0	44	0	16	0
COc1ccc(Nc2nccc(N3CCC(NC(=O)C(C)c4ccc(Cl)cc4)CC3)n2)cc1 (centres unmarked) [GSK1379812]	8	0	0	0	25	18	0	0	3	18	35	11	3	20	0	0	23	4	42	0
CNc1nc(-c2ccc3c(N)n[nH]c3c2)cc(N2C[C@@H](C(=O)NC3CCCCC3)OC[C@H]2C)n1 [GSK2375584]	18	0	35	0	24	18	0	22	0	0	6	0	8	23	12	0	9	16	12	0
CCn1c(-c2c(N)noc2C)nc2cnccc21 [SB-737856]	21	0	0	0	23	24	0	18	0	35	4	0	0	25	0	0	0	32	4	0
COC(=O)C(NC(=O)NC1CCN(c2ccnc(Nc3ccc(F)cc3)n2)C1)c1ccccc1 (centres unmarked) [GSK1379712]	4	0	11	0	0	22	0	0	0	19	0	12	10	8	20	2	5	0	32	0
NS(=O)(=O)c1cccc(N/C=C2\C(=O)Nc3ccc(S(=O)(=O)Cc4c(Cl)cccc4Cl)cc32)c1 [GSK398099]	0	0	0	0	1	18	0	25	0	8	0	0	0	0	3	0	26	30	0	0
COc1ccc(Nc2nccc(N3CCC(NC(=O)C(C)c4ccc(Cl)cc4)C3)n2)cc1 (centres unmarked) [GSK1379735]	14	0	0	0	22	17	0	9	0	25	0	21	0	22	10	4	0	24	49	16
COc1cccc(CNC(=O)NC2CCN(c3ccnc(Nc4ccc(F)cc4)n3)C2)c1 (centres unmarked) [GSK1379723]	10	0	0	0	10	35	0	12	0	43	0	12	0	24	0	9	11	37	49	6
O=C1NC(=O)C(c2ccc(Cl)cc2)=C1Nc1cccc(Cl)c1 [SB-317651]	0	0	0	16	17	0	0	5	0	0	0	0	0	0	3	0	0	35	0	20
O=C(Nc1n[nH]c2nc(-c3cccs3)c(Br)cc12)C1CC1 [SB-735297]	27	0	0	0	0	0	0	0	0	0	0	8	9	0	2	13	0	31	6	28
Cn1cncc1-c1cc2c(Nc3ccc(OCc4ccccc4)cc3)ncnc2cn1 [GW281179]	5	0	18	0	7	24	0	5	0	23	0	0	0	13	9	0	0	25	5	0
O=C(Nc1n[nH]c2cc(-c3ccsc3)ccc12)C1CC1 [SB-732932]	28	26	45	0	0	0	0	21	9	9	7	0	40	0	0	30	13	35	20	43
Cc1ccccc1-c1cc(-c2c[nH]nc2-c2ccccn2)ccn1 [GW680061]	9	0	0	0	1	12	0	3	0	22	1	0	0	0	0	14	0	4	6	0
CSc1ccc(-c2nc3n(c2-c2ccncc2)CCC3)cc1 [SKF-105561]	5	0	2	21	0	0	6	0	6	8	0	0	0	0	12	17	10	0	0	0
c1ccc(-c2ccnc3[nH]ccc23)cc1 [SB-693578]	0	0	0	0	6	40	0	6	0	33	0	0	0	20	2	19	17	41	0	0
CNCc1ccc2nc(NC(=O)c3ccc(C(C)(C)C)cc3)cn2c1	2	0	0	7	0	13	5	8	17	16	0	13	40	0	21	0	8	22	25	15
COc1ccc(CSc2nnc(-c3ccc4ncsc4c3)o2)cc1C(F)(F)F	0	0	0	2	0	0	8	4	0	0	0	13	0	10	0	4	0	13	0	0
COC(=O)C(Cc1ccccc1)NC(=O)NC1CCN(c2ccnc(Nc3ccc(F)cc3)n2)C1 (centres unmarked) [GSK1379714]	6	0	6	0	21	36	0	0	0	0	7	0	0	0	5	0	43	11	35	3
CC(=O)c1c(C)c2cnc(Nc3ccc(N4CCNCC4)cn3)nc2n(C2CCCC2)c1=O	0	0	0	0	0	0	0	0	11	5	0	0	0	0	0	0	0	0	0	0
Nc1cccc(-c2ccc3c(N)n[nH]c3c2)n1 [GSK2192730]	0	0	9	0	1	0	0	0	0	21	0	0	17	0	0	13	8	15	22	0
Cc1c(Cn2c3ccccc3n3c(=O)cc(N4CCOCC4)nc23)cccc1C(F)(F)F [GSK2306394]	10	6	0	9	0	0	0	19	0	2	0	0	0	8	0	8	0	9	14	5

SMILES	%Inh (ACVR1) [%]	%Inh (ACVR2A) [%]	%Inh (ACVR2B) [%]	%Inh (ACVRL1) [%]	%Inh (ADCK3) [%]	%Inh (ADCK4) [%]	%Inh (AKT1) [%]	%Inh (AKT2) [%]	%Inh (AKT3) [%]	%Inh (ALK) [%]	%Inh (AMPK-alpha1) [%]	%Inh (AMPK-alpha2) [%]	%Inh (ANKK1) [%]	%Inh (ARK5) [%]	%Inh (ASK1) [%]	%Inh (ASK2) [%]	%Inh (AURKA) [%]	%Inh (AURKB) [%]	%Inh (AURKC) [%]	%Inh (AXL) [%]
COc1ccc(Nc2nccc(N3CCC(NC(=O)c4cc5ccccc5s4)C3)n2)cc1 (centres unmarked) [GSK1379738]	0	0	0	0	0	37	0	5	0	25	0	3	3	19	12	11	14	0	22	7
Cl.Cl.Cl.N#Cc1ccc(CCNc2nccc(-c3cccc(CN4CCNCC4)c3)n2)cc1 [GSK2137462]	11	0	0	0	23	22	0	5	5	15	25	14	15	17	20	4	20	0	15	44
O=c1cc(N2CCOCC2)nc2n(Cc3cccc(Cl)c3Cl)c3ccccc3n12 [GSK2299009]	0	0	0	6	13	36	0	21	0	25	5	16	6	0	2	0	17	7	46	59
Cc1ccc(-c2nc(Nc3ccncc3)c3ccccc3n2)s1 [GSK189015]	34	17	11	29	21	4	55	19	3	26	0	20	65	17	1	11	0	0	24	20
COc1ccc(Nc2nccc(NCCNC(=O)Nc3cc(C)ccc3C)n2)cc1 [GSK1379899]	2	2	6	0	0	0	0	0	0	1	0	0	0	0	0	0	0	14	36	4
Cn1cncc1C(=O)NC1CCN(c2ccnc(Nc3ccc(F)cc3)n2)C1 (centres unmarked) [GSK1379717]	24	24	2	0	2	26	0	0	0	0	0	12	0	9	10	3	0	23	8	0
O=c1cc(N2CCOCC2)nc2n(Cc3ccccc3F)ccn12 [GSK2297428]	0	0	0	0	13	8	0	0	0	0	0	0	9	0	0	0	0	13	0	0
Nc1nccc(-c2c(-c3ccc(F)cc3)ncn2C2CCN(Cc3ccccc3)CC2)n1 [SB-219980]	7	0	0	9	0	55	15	0	0	16	0	3	59	15	0	0	21	22	0	9
Cn1cnc2c(N)ncnc21 [SKF-97623]	0	0	0	0	0	17	0	0	0	28	5	0	0	0	0	0	5	0	0	10
Cc1ccc(NC(=O)Nc2ccc(Cl)cc2)cc1-c1ccc(C(=O)Nc2ccncc2)cc1 [GSK1398472]	15	0	0	0	22	23	0	0	0	46	3	3	12	1	11	0	0	28	10	11
CCn1c(-c2ccccc2)nc2cnccc21 [SB-733416]	23	20	15	10	8	0	0	14	0	36	0	0	0	8	28	17	0	0	30	10
O=C(Nc1n[nH]c2nc(-c3ccco3)c(Br)cc12)C1CCN(Cc2ccccc2)C1.O=C(O)[C@H](O)[C@@H](O)C(=O)O (centres unmarked) [SB-742034]	0	21	0	28	7	0	0	3	3	5	9	0	11	0	13	17	34	17	7	13
CCc1ccc(-c2ccc3c(c2)-c2n[nH]cc2S(=O)(=O)N3C)cc1	0	13	22	0	9	0	3	0	0	0	0	1	0	13	6	0	0	0	11	51
COC(=O)c1cccc(NC(=O)NC2CCN(c3ccnc(Nc4ccc(OC)cc4)n3)C2)c1 (centres unmarked) [GSK1379746]	41	0	0	0	18	52	0	11	0	20	0	0	0	31	22	0	10	25	28	0
Cc1nccc(-c2c(-c3ccc(F)cc3)ncn2CCCN2CCOCC2)n1.Cl [SB-282975]	5	53	7	19	37	0	28	0	0	9	0	0	33	0	7	20	8	14	34	0
CC(=O)c1c(C)c2cnc(Nc3ccn(C)n3)nc2n(C2CCCC2)c1=O	16	0	0	0	0	0	3	23	0	6	20	0	0	0	0	0	4	0	0	0
CC(C)c1cc(-c2ccc3c(N)n[nH]c3c2)nc(N)n1 [GSK2250882]	0	0	0	0	13	37	0	17	0	0	0	0	8	0	0	7		18	56	0
Cc1ccc(NC(=O)c2ccc(Cl)cc2)cc1-c1ccc(C(=O)Nc2ccncc2)cc1 [GSK1398467]	7	0	10	0	15	0	0	19	0	18	0	21	0	6	0	21	0	1	17	0
Cc1ccc(NC(=O)Nc2ccccc2)cc1-c1ccc(C(=O)Nc2ccncc2)cc1 [GSK1398471]	0	0	0	0	19	14	1	4	0	21	15	11	0	13	10	4	15	0	0	11
Cc1cccc2c(-c3ccncn3)c(-c3ccc(F)cc3)nn12 [GW515532]	0	19	37	21	40	40	0	8	0	23	3	16	0	0	0	0	0	0	18	10
Fc1ccc(-c2nn3cccc(F)c3c2-c2ccncc2)cc1 [GW475620]	11	0	47	22	12	9	0	14	29	16	42	19	0	16	8	0	0	45	46	3
